{"source": "PubChem BioAssay AID485358", "about": "(National Center for Advancing Translational Sciences (NCATS), 2010)", "note": "The campaign covered roughly 340,000 compounds. About 1,800 (0.53%) were called active.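 Rule for the calls: active = activation over 3 SD above normal in the single-dose calcium agonist read (cut at about 30% in these data); inactive = the rest.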 What follows is part of a selection rich in actives, with near analogues and random picks from the rest.", "data": [{"molecular_target": "D(2) dopamine receptor (Homo sapiens) (UniProt P14416)", "sequence (P14416 whole entry, looked up)": "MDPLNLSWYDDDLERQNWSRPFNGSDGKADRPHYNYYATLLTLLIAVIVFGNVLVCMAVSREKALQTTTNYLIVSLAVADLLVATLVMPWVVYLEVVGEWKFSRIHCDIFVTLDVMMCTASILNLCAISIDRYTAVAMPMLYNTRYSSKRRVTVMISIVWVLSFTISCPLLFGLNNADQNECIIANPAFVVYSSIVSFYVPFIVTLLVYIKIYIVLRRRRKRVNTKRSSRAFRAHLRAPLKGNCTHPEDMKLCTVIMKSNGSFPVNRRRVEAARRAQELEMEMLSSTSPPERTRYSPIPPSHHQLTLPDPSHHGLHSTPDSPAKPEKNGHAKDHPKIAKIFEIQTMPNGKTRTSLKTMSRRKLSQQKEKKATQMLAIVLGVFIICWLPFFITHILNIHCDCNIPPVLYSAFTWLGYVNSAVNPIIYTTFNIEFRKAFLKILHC", "test": "HTS Assay for Allosteric Agonists of the Human D2 Dopamine Receptor: Primary Screen for Agonists; note: 0% is about no effect", "conditions": "HEK293 T-REx D2 cells, calcium flux agonist mode; at 2 µM; hits give high values", "how_it_was_run": "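Agonism scored from kinetic calcium signal (1 read/sec, 180 s) following compound pin transfer, after a 10 s baseline. Cells: HEK293 Trex line expressing inducible D2 receptor coupled to calcium, dye-loaded after overnight culture at 30 C.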", "values": [{"smiles": "CCOc1ccccc1C(=O)NC1(C(F)(F)F)NC(=O)N(CCc2ccc(OC)c(OC)c2)C1=O", "note": "(stereo not given)", "activation": "-1.49% (inactive)"}, {"smiles": "O=C(c1cccs1)N1CCN(Cc2ccc3c(c2)OCO3)CC1", "activation": "84.2% (active)"}, {"smiles": "CCCCCn1c(=O)[nH]c2cc(C(=O)NCCCN3CCCCC3C)ccc2c1=O", "note": "(stereo not given)", "activation": "1.64% (inactive)"}, {"smiles": "O=C(CN1CCN(c2ccccc2F)CC1)c1ccc2c(c1)OCO2", "activation": "34.1% (active)"}, {"smiles": "COc1ccc(CNC(=O)CS(=O)Cc2nc(-c3cccc(C)c3)oc2C)cc1", "note": "(stereo not given)", "activation": "-0.737% (inactive)"}, {"smiles": "C=CCc1ccccc1OCC(O)CN1CCN(CCO)CC1", "note": "(stereo not given)", "activation": "-1.83% (inactive)"}, {"smiles": "O=C(CC1NCCc2ccccc21)Nc1cccc(Cl)c1", "note": "(stereo not given)", "activation": "35.2% (active)"}, {"smiles": "COc1ccc(CCNC(=O)c2cc(=O)c3c(C)cc(C)cc3o2)cc1OC", "activation": "-0.676% (inactive)"}, {"smiles": "O=C(CN1CCN(c2ccccn2)CC1)NCc1cccs1", "activation": "18.2% (inactive)"}, {"smiles": "O=C(NCc1ccc(Cl)cc1)c1ccc2c(c1)nnn2C1CCCC1", "activation": "-0.221% (inactive)"}, {"smiles": "CCc1nnc(SCc2c(F)cccc2Cl)c2cc3sccc3n12", "activation": "0.47% (inactive)"}, {"smiles": "CS(=O)(=O)c1ccc(Cl)c(NC(=O)COC(=O)c2cccc(S(=O)(=O)N3CCCC3)c2)c1", "activation": "-0.318% (inactive)"}, {"smiles": "O=C(CN1CCN(c2ccccc2)CC1)Nc1ccc(F)cc1", "activation": "19.7% (inactive)"}, {"smiles": "Cc1ccc2[nH]c(=O)c(CN3CCCCC3)c(-c3ccccc3)c2c1", "activation": "16.6% (inactive)"}, {"smiles": "CCNS(=O)(=O)c1ccc(NC(=O)CSc2nc(-c3ccco3)cc(C(F)(F)F)n2)cc1", "activation": "-0.45% (inactive)"}, {"smiles": "O=C(CC1NCCNC1=O)Nc1cc(Cl)cc(Cl)c1", "note": "(stereo not given)", "activation": "-0.701% (inactive)"}, {"smiles": "O=C(CCN1CCN(c2ccccc2)CC1)NNC(=S)Nc1ccccc1", "activation": "56.1% (active)"}, {"smiles": "COc1ccc(-c2nc(S(=O)(=O)c3ccccc3)c(N3CCCCC3)o2)cc1", "activation": "-0.427% (inactive)"}, {"smiles": "CCOc1ccccc1N(CC)C(=O)c1cc2ccc3cccnc3c2[nH]1", "activation": "0.0244% (inactive)"}, {"smiles": "Cc1ccc(C)c(N2CCN(c3ccc4cc(S(=O)(=O)N5CCC(C)CC5)ccc4n3)CC2)c1", "activation": "0.192% (inactive)"}, {"smiles": "CCc1ccc2oc(-c3ccc(NC(=O)c4cc5ccccc5o4)cc3)nc2c1", "activation": "0.271% (inactive)"}, {"smiles": "COc1cccc(CNC(=O)c2cc(=O)[nH]c3ccc(S(=O)(=O)N4CCCCC4)cc23)c1", "activation": "0.436% (inactive)"}, {"smiles": "CCN(CCCNC(=O)c1ccc(Sc2ccc(C)cc2)c(NC(C)=O)c1)c1cccc(C)c1", "activation": "0.373% (inactive)"}, {"smiles": "CCN1CCN(c2ncc3c(n2)CC(c2ccccc2O)CC3=O)CC1", "note": "(stereo not given)", "activation": "-0.199% (inactive)"}, {"smiles": "CCn1c(=O)cc(OCC(=O)Nc2cc(Cl)c(OC)cc2OC)c2ccccc21", "activation": "-0.253% (inactive)"}, {"smiles": "COc1ccccc1C(=O)Nc1c(C(=O)N(C)Cc2ccccc2)sc2nc(C)c(Cl)c(C)c12", "activation": "0.563% (inactive)"}, {"smiles": "COc1ccc(NC(=O)CN2CCCN(Cc3ccccc3)S2(=O)=O)cc1", "activation": "-1.11% (inactive)"}, {"smiles": "CCOC(=O)c1c(NC(C)=O)c2c3c(sc2n1Cc1c(C)cc(C)cc1C)CCCC3", "activation": "0.0213% (inactive)"}, {"smiles": "Cc1ccccc1CNC(=O)C1CCCN(S(=O)(=O)N(C)c2ccc(F)cc2)C1", "note": "(stereo not given)", "activation": "-0.556% (inactive)"}, {"smiles": "O=C(c1cc2ccccc2o1)N1CCN(Cc2ccccc2)CC1", "activation": "0.213% (inactive)"}, {"smiles": "Cc1ccc(Cl)cc1NC(=O)/C(C#N)=C\\c1cn(Cc2ccc(F)cc2)c2ccccc12", "activation": "0.348% (inactive)"}, {"smiles": "Cc1ccc(N2CCN(C(=O)CCc3c(C)nc4c(c3C)c(=O)n(C)c(=O)n4C)CC2)c(C)c1", "activation": "-0.245% (inactive)"}, {"smiles": "COc1cccc(-c2ccc3c(c2)S(=O)(=O)c2cccc(C(=O)O)c2C3=O)c1OC", "activation": "1.73% (inactive)"}, {"smiles": "CCOc1cc(/C=C(\\C#N)c2nc(-c3cccs3)c(NC(C)=O)s2)ccc1O", "activation": "31.5% (active)"}, {"smiles": "CCOC(=O)CC1C(=O)NCCN1c1nc2c(C)cccn2c(=O)c1/C=C1\\SC(=S)N(C(C)CC)C1=O", "note": "(stereo not given)", "activation": "61.9% (active)"}, {"smiles": "Cc1cccc(-n2c(=O)c3c(c4cc(C)ccc4n3C)n(CC(=O)Nc3ccccc3Cl)c2=O)c1", "activation": "0.838% (inactive)"}, {"smiles": "CCN1CCCC1CNC(=O)c1cc2c(=O)n(C)c3ccccc3c2n1C", "note": "(stereo not given)", "activation": "1.59% (inactive)"}, {"smiles": "COc1cccc(C(=O)NCc2ccc3c(c2)CCN3C(=O)c2ccncc2)c1", "activation": "-0.0874% (inactive)"}, {"smiles": "CCc1ccccc1NC(=O)Cc1ccc(NC(=O)N2CCCCc3ccccc32)cc1", "activation": "0.173% (inactive)"}, {"smiles": "Cc1c(CC(=O)N2CCN(C(=O)C3COc4ccccc4O3)CC2)c(=O)oc2c(O)c(O)ccc12", "note": "(stereo not given)", "activation": "86.6% (active)"}, {"smiles": "OC(COc1ccc2c(c1)CCC2)CN1CCN(c2cccc(Cl)c2)CC1", "note": "(stereo not given)", "activation": "55.1% (active)"}, {"smiles": "O=C(Oc1cccc(O)c1)C1CCCCC1", "activation": "0.57% (inactive)"}, {"smiles": "c1ccc(-c2ccc(OCCN3CCOCC3)cc2)cc1", "activation": "0.22% (inactive)"}, {"smiles": "Cc1csc2nc(COc3ccc(NC(=O)COc4ccccc4)cc3)cc(=O)n12", "activation": "-0.592% (inactive)"}, {"smiles": "COc1ccc(CCC(=O)NCc2ccc3c(c2)CCN3C(=O)c2ccc(F)cc2)cc1", "activation": "1.61% (inactive)"}, {"smiles": "Cc1ccccc1Nc1nc(N)nc(CN2CCN(c3ccccn3)CC2)n1", "activation": "38.5% (active)"}, {"smiles": "CCOc1cc(-c2nnc(SCC(=O)NC3CCCC3)nc2-c2ccc(OC)c(OCC)c2)ccc1OC", "activation": "0.392% (inactive)"}, {"smiles": "Cc1cc(C)cc(NC(=O)Cn2c(=O)c3ccccc3n3nncc23)c1", "activation": "0.456% (inactive)"}, {"smiles": "CCOC(=O)c1nnn2c3ccccc3c(=O)n(C)c12", "activation": "0.451% (inactive)"}, {"smiles": "CC(C)OP(=O)(OC(C)C)C(Nc1ccccc1)c1cccc([N+](=O)[O-])c1", "note": "(stereo not given)", "activation": "-2.16% (inactive)"}, {"smiles": "COc1cc(NC(=O)c2nn(-c3ccc(C)cc3)c(=O)c3c2c2ccccc2n3C)cc(OC)c1OC", "activation": "-0.5% (inactive)"}, {"smiles": "Clc1ccc(CN2CCCCCC2)cc1Cl", "activation": "0.701% (inactive)"}, {"smiles": "CC(=O)Nc1ccc(OCC(O)CN2CCN(c3ccccc3Cl)CC2)cc1", "note": "(stereo not given)", "activation": "71.6% (active)"}, {"smiles": "CCn1c(=O)n(CC)c2cc(N3CCCC3)c(NC(=O)c3ccccc3Br)cc21", "activation": "36.9% (active)"}, {"smiles": "COc1cc(OC)c(OC)cc1/C=C/c1nc2ccccc2c(=O)n1-c1ccc(Br)c(C)c1", "activation": "1.46% (inactive)"}]}]}
